Experimental data published in PubChem BioAssay (NCATS).
Unmarked numbers belong to inactive results. Results filed as inconclusive are left out. Calls of active or inactive are those of the source.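 How the source made its calls, unless noted: active means compounds whose dose series gives a full or clear partial fitted curve of increased nuclear translocation; inconclusive means weak partial curve or effect only at the top dose; inactive means no dose-dependent translocation response.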

target: Glucocorticoid receptor (Homo sapiens) (UniProt P04150); experiment: GR-GFP Redistribution (AID 450); conditions: U2OS GR-GFP nuclear translocation, laser cytometry, 2 h; series mostly up to 20.6 µM
Sequence (P04150 whole entry, looked up): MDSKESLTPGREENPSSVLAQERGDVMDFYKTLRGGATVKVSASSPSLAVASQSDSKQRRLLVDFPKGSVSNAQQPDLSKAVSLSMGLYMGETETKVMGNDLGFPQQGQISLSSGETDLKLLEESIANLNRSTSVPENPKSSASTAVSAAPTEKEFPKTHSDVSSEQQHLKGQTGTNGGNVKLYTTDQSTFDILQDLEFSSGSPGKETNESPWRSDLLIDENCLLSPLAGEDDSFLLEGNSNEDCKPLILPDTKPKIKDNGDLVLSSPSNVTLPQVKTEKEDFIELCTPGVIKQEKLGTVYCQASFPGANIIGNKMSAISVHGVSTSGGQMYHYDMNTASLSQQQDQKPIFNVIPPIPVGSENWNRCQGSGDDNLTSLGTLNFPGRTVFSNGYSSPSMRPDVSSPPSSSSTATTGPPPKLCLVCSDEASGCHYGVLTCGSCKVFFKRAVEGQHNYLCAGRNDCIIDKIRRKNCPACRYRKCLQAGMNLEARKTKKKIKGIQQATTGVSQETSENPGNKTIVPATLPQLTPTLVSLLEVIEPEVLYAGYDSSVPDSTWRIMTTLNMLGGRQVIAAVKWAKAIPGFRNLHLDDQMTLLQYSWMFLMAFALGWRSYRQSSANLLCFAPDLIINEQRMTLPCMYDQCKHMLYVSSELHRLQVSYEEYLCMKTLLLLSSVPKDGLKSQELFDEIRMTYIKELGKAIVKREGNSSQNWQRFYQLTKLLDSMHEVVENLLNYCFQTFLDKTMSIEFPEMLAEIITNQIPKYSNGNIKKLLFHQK
Potency means the concentration at half of the fitted maximal effect.

Structure (SMILES)	Potency [µM]
CCCCSc1nc(N)c(C#N)c(-c2cccs2)c1C#N	> 20.6
Oc1c(Cl)cc(Cl)cc1CNc1ccc(Br)cn1	> 20.6
Cn1c(NCc2ccco2)nc2c1c(=O)n(Cc1ccc(Cl)c(Cl)c1)c(=O)n2C	> 20.6
CCOc1cccc(-c2nnc3sc(C4CCCCC4)nn23)c1	> 20.6
Cc1ccc(S(=O)(=O)N2CCN(c3nc(C(C)C)c4c(c3C#N)CC(C)(C)OC4)CC2)cc1	> 20.6

system: not listed separately; experiment: qHTS Assay for Identification of Small Molecule Agonists for Hypoxia Response Element Signaling Pathway (AID 914; active means well fitted activation curve with a large enough effect in the signal ratio, with a control signal flat, not every such curve was filed as active; the % refers to the signal ratio; on activation: % of control where 0% means no effect); conditions: ME-180 (cervical carcinoma) HRE-bla reporter, beta-lactamase ratio, CoCl2, 17 h; activation: stronger effect = higher value
How it was run: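 HRE-bla ME-180 assay for agonist-like enhancement of an EC50 CoCl2 stimulus: 17 h at 37 degrees Celsius, CCF4 for 2.5 h, ratiometric 460/530 nm signal converted to %Activity and fitted to AC50.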

Structure (SMILES)	activation [%]	Potency
CNc1oc(-c2ccccc2Cl)nc1C#N	10.7	–
N#CC1=C(SCC(=O)c2ccccc2)NC2=C(C(=O)CCC2)C1c1ccco1 (stereo not drawn)	–	10 µM (active)
Cc1ccc(S(=O)(=O)c2cc3c(=O)n4ccccc4nc3n(C)c2=N)cc1	–	7.94 µM (active)
